The values below come from PubChem BioAssay.

The source made the active and inactive calls. Unless noted, no rule for the calls is given here.

Experiment [1] relates to XIP peptide (Xip251-270) binding. The experiment is described as follows: small-molecule binders of XIP peptide, primary screen, biochemical, small-molecule microarray, fluorescence 635/667 nm, 0.1 µg/mL protein (AID 1182). The conditions noted are these: fluorescent protein binding, 635 nm, higher = more signal, called active from +8 up or from −8 down.
The test system of a further experiment is XIP peptide (Xip251-270). The experiment is described as follows: small-molecule binders of XIP peptide, primary screen, biochemical, small-molecule microarray, fluorescence 635/667 nm, 0.5 µg/mL protein (AID 1183). To be noted: small-molecule microarray binding, fluorescence 635 nm; higher = more signal.
The nature of experiment [2]: Plasmodium falciparum growth inhibition, primary screen, strain 3D7, DAPI fluorescence, 100 nL (AID 1184).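 Also: parasites grown inside human red blood cells in medium with human serum.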 To be noted: P. falciparum 3D7 growth, 3 d, higher = more signal.
Experiment [3] concerns the target Homeobox protein Hox-A13 (Mus musculus) (UniProt Q62424). The experiment is described as follows: inhibitors of HoxA13-DNA binding, primary screen, biochemical, fluorescence polarization, labeled oligonucleotide (AID 1185). To be noted: 15 min, higher = more signal, called active from +8 up or from −8 down. For orientation: Fluorescence polarisation rises when a labelled molecule tumbles more slowly, as on binding a larger partner.

A short description of experiment [4]: inhibitors of hydroxyurea-induced Chk1 phosphorylation, primary screen, imaging, HeLa, phospho-Chk1 antibody, percent positive cells (AID 1186). The conditions noted are these: hydroxyurea-induced phospho-Chk1 immunofluorescence imaging, higher = more signal.
The nature of experiment [5]: inhibitors of hydroxyurea-induced Chk1 phosphorylation, primary screen, imaging, HeLa, phospho-Chk1 nuclear intensity (AID 1187). To be noted: hydroxyurea-induced phospho-Chk1 immunofluorescence imaging, higher = more signal.

Homeobox protein Hox-A13 (Mus musculus), sequence (Q62424 whole entry, looked up): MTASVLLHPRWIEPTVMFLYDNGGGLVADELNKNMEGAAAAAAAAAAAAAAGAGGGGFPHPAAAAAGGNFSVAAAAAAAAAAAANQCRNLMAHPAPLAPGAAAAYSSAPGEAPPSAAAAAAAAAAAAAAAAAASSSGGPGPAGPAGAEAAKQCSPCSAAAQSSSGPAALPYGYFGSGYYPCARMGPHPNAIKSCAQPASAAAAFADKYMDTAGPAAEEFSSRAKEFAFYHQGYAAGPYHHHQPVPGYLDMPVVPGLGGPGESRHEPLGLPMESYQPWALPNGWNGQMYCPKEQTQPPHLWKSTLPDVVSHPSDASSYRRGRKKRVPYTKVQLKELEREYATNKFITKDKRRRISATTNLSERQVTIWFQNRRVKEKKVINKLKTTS

Regarding `C=C(COC)/C(=C/C[C@@H](OC(=O)c1ccncc1)c1ccc(CO)o1)c1cc(C(=O)OC)ccc1OC`, the composite z-score is 0.215 (inactive) in experiment [1] and 0.838 in the experiment with XIP peptide (Xip251-270). The z-score is -0.644 in experiment [2], -4.26 (inactive) in experiment [3], -0.255 (inactive) in experiment [4] and -0.162 (inactive) in experiment [5].

`CC(C)C(=C=CC[C@@H](O)c1ccc(OCCO)cc1)C[C@@H](O)c1ccccn1`: the figures for the composite z-score (in experiment [1]; with XIP peptide (Xip251-270)) were 1.5 (inactive) and 0.198, respectively. Also, the z-score in experiment [2] is -0.278; in experiment [3], -5.14 (inactive); in experiment [4], -0.329 (inactive); in experiment [5], -0.22 (inactive).

In the case of `CC1CC/C=C\[C@H]2OC34C=CCN(Cc5ccccc5)C(=O)[C@H]3N(CCCO)C(=O)[C@@H]4C2C(=O)O1` (stereo partly drawn), the composite z-score in experiment [1] is 0.15 (inactive); in the experiment on XIP peptide (Xip251-270), 0.737. Further, the z-score in experiment [2] was 0.295; in experiment [3], -4.95 (inactive); in experiment [4], -0.364 (inactive); in experiment [5], -0.491 (inactive).

`O=C1OCCC/C=C\[C@H]2OC34C=CCN(Cc5ccccc5)C(=O)[C@H]3N(CCCO)C(=O)[C@@H]4C12` (stereo partly drawn): the composite z-score in experiment [1] is 0.0652 (inactive); in the experiment with XIP peptide (Xip251-270), -0.616. The z-score in experiment [2] was -0.125; in experiment [3], -4.98 (inactive); in experiment [4], -0.58 (inactive); in experiment [5], -0.324 (inactive).

In the case of `[N-]=[N+]=Nc1ccccc1[C@@H]1OC(c2ccc(OCCCO)cc2)=N[C@]1(CCS(=O)(=O)c1ccccc1)C(N)=O`, the composite z-score in experiment [1] is 1 (inactive); with XIP peptide (Xip251-270) it was 0.629. Moreover, the z-score in experiment [2] is -2.04; in experiment [3], -4.11 (inactive); in experiment [4], -0.154 (inactive); in experiment [5], -0.0216 (inactive).

With `CCOC(=O)C[C@H]1[C@H](OC(=O)c2ccccc2-c2ccccc2)[C@@H](NC(=O)CC(C)C)c2cc(OCCCO)ccc2N1C(=O)Cc1ccc(OC)cc1`, the composite z-score in experiment [1] is -0.245 (inactive); in the experiment with XIP peptide (Xip251-270), -0.328. The z-score in experiment [2] is -0.106; in experiment [3], -5.17 (inactive); in experiment [4], 0.34 (inactive); in experiment [5] it was 0.524 (inactive).

Take `COC(=O)[C@@]1(Cc2ccc(F)cc2)[C@H]2c3cc(C(=O)N4CCCC4)n(Cc4ccc(S(C)(=O)=O)cc4)c3C[C@H]2CN1C(=O)c1ccccc1`: the composite z-score in experiment [1] was 0.845 (inactive); in the experiment on XIP peptide (Xip251-270) it was 0.116. Besides, the z-score in experiment [2] was -1.46; in experiment [3] it was -4.4 (inactive); in experiment [4] it was 0.396 (inactive); in experiment [5] it was 0.172 (inactive).

Turning to `COC(=O)[C@@]1(Cc2ccc(F)cc2)[C@H]2c3cc(C(=O)N4CCCC4)n(CCCNc4ncc(C(F)(F)F)cc4Cl)c3C[C@H]2CN1C(=O)c1ccccc1`, the composite z-score in experiment [1] is 0.1 (inactive); with XIP peptide (Xip251-270), 0.716. The z-score was -1.41 in experiment [2], -4.2 (inactive) in experiment [3], 0.919 (inactive) in experiment [4] and 0.259 (inactive) in experiment [5].
